Compound activity as filed in PubChem BioAssay.
ASM inhibitor = Inhibitors of Secretory Acid Sphingomyelinase (S-ASM): qHTS; Sphingomyelin phosphodiesterase (Homo sapiens), P17405; placental ASM, HMU-PC fluorogenic substrate, 60 min; Potency, µM (highest dose often 57.5 µM), actives largely listed as inhibitors; 340,000 tested, 0.006% active
Target sequence (P17405 47-631 limits assumed): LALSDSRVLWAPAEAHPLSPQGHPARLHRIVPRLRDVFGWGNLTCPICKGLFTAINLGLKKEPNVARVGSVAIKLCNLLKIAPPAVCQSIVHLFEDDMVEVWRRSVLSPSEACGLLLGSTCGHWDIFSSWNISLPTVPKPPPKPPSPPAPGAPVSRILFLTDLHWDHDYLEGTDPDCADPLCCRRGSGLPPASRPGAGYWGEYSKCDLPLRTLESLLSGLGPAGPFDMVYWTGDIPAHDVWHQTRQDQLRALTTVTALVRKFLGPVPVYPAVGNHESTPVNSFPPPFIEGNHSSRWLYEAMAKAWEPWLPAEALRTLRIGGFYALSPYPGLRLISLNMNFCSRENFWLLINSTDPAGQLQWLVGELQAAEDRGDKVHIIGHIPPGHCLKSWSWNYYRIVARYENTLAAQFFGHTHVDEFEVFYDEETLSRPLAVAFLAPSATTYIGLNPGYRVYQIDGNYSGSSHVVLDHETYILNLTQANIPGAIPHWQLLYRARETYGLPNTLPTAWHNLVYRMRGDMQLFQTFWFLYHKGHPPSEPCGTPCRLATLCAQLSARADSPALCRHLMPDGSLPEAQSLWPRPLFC
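Human placenta-derived ASM enzyme was preincubated with compound for 10 minutes at room temperature, then given fluorogenic substrate HMU-PC0 (9 uM final) for 60 minutes at 37 °C; a pH 10 stop preceded fluorescence reading at Ex 386/Em 447 nm.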
IL-1B inflam inh = qHTS for Inhibitors of Inflammasome Signaling: IL-1-beta AlphaLISA Primary Screen; THP-1 LPS/ATP IL-1B secretion, AlphaLISA, 16 h; active compounds read low; activity change, % at 57.5 µM; 360,000 tested, 4.7% active; AID 743279, 2014; in the data active = activity change below about -50%; inconclusive = mostly about -30% to -49%
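THP-1 cells pretreated 1 hr with compounds (up to 57.5 uM final), then stimulated with LPS (250 ng/mL final) plus ATP (1.25 mM final); secreted IL-1B measured by AlphaLISA after 16 hr, decreased signal indicating inhibition.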
DT40 TDP1 CPT = qHTS for Inhibitors of human tyrosyl-DNA phosphodiesterase 1 (TDP1): qHTS in cells in presence of CPT | chicken DT40 Tdp1-/-;hTDP1 cells + 20 nM CPT, ATP luminescence, 48 h | Potency, µM (series often up to 46.2 µM), actives largely listed as inhibitors | 420,000 tested, 12% active | AID 686979, 2013; also: nearly all actives have a fitted effect of over 55% in size
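Chicken DT40 Tdp1-/- cells complemented with human TDP1, 400 cells/well, exposed to compounds plus 20 nM camptothecin for at least 48 h at 37 C; viability read as ATP content by CellTiter-Glo luminescence.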
HepG2 viability = qHTS for Inhibitors of TGF-b: Cytotox Counterscreen; HepG2 CAGA-GFP viability, ATP luminescence, 18 h; Potency, µM (doses to about 46.1 µM), hits mostly cytotoxic; 410,000 tested, 0.76% active
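CellTiter-Glo luminescence gave cytotoxicity after 18 hours at 37 degrees C. The cells were HepG2 CAGA-GFP in 1% FBS DMEM, stimulated with 500 pg/mL TGF-beta after compound addition. %Activity was normalised to no-cell wells (complete cell-killing) and DMSO (no toxicity), and curves were fitted and classified.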
DT40 TDP1 no CPT = qHTS for Inhibitors of human tyrosyl-DNA phosphodiesterase 1 (TDP1): qHTS in cells in absence of CPT. DT40 Tdp1-/- hTDP1 cells, no CPT, ATP luminescence, 48 h. Potency, µM (doses to about 46.2 µM), usual class: inhibitors. 420,000 tested, 15% active; also: nearly all actives have a fitted effect of over 55% in size
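Camptothecin absent (DMSO only). Human TDP1-complemented DT40 knockout cells, 400 cells/well, 37 °C for minimum 48 hr; ATP measured via CellTiter-Glo, 30 min dark incubation, luminescence.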
TGFb SMAD3 inh = qHTS for Inhibitors of TGF-b; HepG2 CAGA-GFP TGF-b/SMAD3 reporter, GFP fluorescence, 18 h; TGF-beta stimulated, 500 pg/mL final; Potency, µM (highest dose often 46.1 µM), actives largely listed as inhibitors; 410,000 tested, 1.2% active; AID 588855, 2011; also: nearly all actives have a fitted effect of over 65% in size
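GFP signal (ex488/em500-530) from TGF-beta-stimulated HEPG2 CAGA-GFP cells, 500 pg/mL final, 18 h at 37 degrees C in DMEM plus 1% FBS, normalized to unstimulated and DMSO-stimulated controls.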
Each line names hits and unclear results; the compound was inactive in the other large screens. Rows were chosen to be rich in hits. Some 19% of all compounds tested hit in one or more screens of this group. Unless noted, calls follow the shape of the dose curve; as a rule, active = well fitted curve in the direction sought with a large enough effect; inconclusive = small, poorly fitted or top-dose-only effect, or another doubt; inactive = no such curve, though single readings can be large; an effect the other way counts as inactive or inconclusive.

COc1ccccc1NC(=O)Cn1ccn(-c2cccc3ccccc23)c(=O)c1=O	DT40 TDP1 CPT inconclusive, DT40 TDP1 no CPT inconclusive
COc1ccc(CN2C(=O)C(CC(=O)NCCCCc3ccccc3)CC(C(=O)N(C(C)C)C(C)C)=C2C)cc1 (stereo not drawn)	DT40 TDP1 CPT 13µM, DT40 TDP1 no CPT 12µM, TGFb SMAD3 inh inconclusive (no result: ASM inhibitor)
CC(C)C(NC(=O)c1ccccc1)C(=O)NC1CCCc2ccccc21 (stereo not drawn)	none
O=S(=O)(c1ccc(Br)cc1)N1CCOCC1	none (no result: ASM inhibitor, IL-1B inflam inh)
CCOC(=O)CC1C(=O)NCCN1C(=O)c1ccc(Cl)c(Cl)c1 (stereo not drawn)	none
CCOc1ccc(CCNC(=O)C2CCN(c3nn4c(=O)cc(C)nc4s3)CC2)cc1OCC	none
Cc1ccc(/C(N)=N/OC(=O)N2c3ccccc3Sc3ccccc32)cc1	DT40 TDP1 CPT inconclusive, DT40 TDP1 no CPT 21µM
Cc1nc2ccc(S(=O)(=O)NCC(=O)Nc3ccc(F)cc3F)cc2s1	none (no result: ASM inhibitor, IL-1B inflam inh, TGFb SMAD3 inh)
CC(=O)NC12CC3CC(C1)CC(C(=O)N1CCN(S(=O)(=O)c4cccc(C(F)(F)F)c4)CC1)(C3)C2	DT40 TDP1 CPT 7.3µM, DT40 TDP1 no CPT inconclusive (no result: ASM inhibitor)
Cc1nnc(NC(=O)c2ccc(S(=O)(=O)N(C)Cc3ccccc3)cc2)o1	DT40 TDP1 CPT inconclusive, DT40 TDP1 no CPT 23µM
CN(CC(=O)Nc1ccc(F)cc1)C(=O)COc1ccc([N+](=O)[O-])cc1Cl	DT40 TDP1 CPT inconclusive, DT40 TDP1 no CPT inconclusive
Cc1ccc(S(=O)(=O)NCC(=O)NNC(=O)c2ccccc2Cl)cc1C	none
Cc1cccc2sc(NNC(=O)c3ccc(S(=O)(=O)N4CC(C)CC(C)C4)cc3)nc12 (stereo not drawn)	DT40 TDP1 CPT 13µM, DT40 TDP1 no CPT 7.31µM, TGFb SMAD3 inh inconclusive
N#Cc1cccc(NC(=O)c2cc(C3CCCCN3C(=O)c3ccccc3)on2)c1 (stereo not drawn)	DT40 TDP1 CPT 18µM, DT40 TDP1 no CPT 10µM (no result: ASM inhibitor)
CN(C)c1ccc(Nc2ncnc3sc4c(c23)CCCC4)cc1	DT40 TDP1 CPT inconclusive, DT40 TDP1 no CPT 23.1µM (no result: ASM inhibitor, IL-1B inflam inh)
COc1ccc(-c2cc(C(=O)O)c3ccccc3n2)c(OC)c1	none
Cc1cc(C)c(S(=O)(=O)Nc2ccc(O)cc2)cc1C	DT40 TDP1 CPT inconclusive, DT40 TDP1 no CPT 21µM
CC(OC(=O)C1=NN(c2ccccc2)C(=O)CC1)C(=O)NC1CCCCC1C (stereo not drawn)	none
CC(=O)NC(c1ccc(N(C)C)cc1)c1cc(Cl)c2cccnc2c1O (stereo not drawn)	DT40 TDP1 CPT 4.61µM, DT40 TDP1 no CPT 6.51µM, TGFb SMAD3 inh inconclusive (no result: ASM inhibitor)
Cc1ccc(C(CC(=O)NCC2(c3ccccc3)CCCC2)c2ccccc2)c(O)c1 (stereo not drawn)	DT40 TDP1 CPT 23µM, DT40 TDP1 no CPT 16µM, TGFb SMAD3 inh inconclusive (no result: ASM inhibitor, IL-1B inflam inh)
CSc1ncccc1C(=O)OCC(=O)N(CC(C)C)c1c(N)n(Cc2ccccc2)c(=O)[nH]c1=O	none
O=C(c1ccncc1)N1CCN(S(=O)(=O)c2cccc(Cl)c2)CC1	none
CCOC(=O)[C@]12CCC=C1N(Cc1cccc3ccccc13)C(=O)[C@H](CC(=O)N1CCN(C(=O)c3ccco3)CC1)C2	IL-1B inflam inh inconclusive, DT40 TDP1 CPT 18µM, DT40 TDP1 no CPT inconclusive (no result: ASM inhibitor, HepG2 viability, TGFb SMAD3 inh)
O=[N+]([O-])c1ccc(Sc2cccc3cccnc23)cc1	DT40 TDP1 CPT inconclusive
COC1=C(C)C(=O)C2=C(C1=O)C1C3CC4=C(C(=O)C(OC)=C(C)C4=O)C(CNC(=O)C(C)=O)N3C(C#N)C(C2)N1C (stereo not drawn)	IL-1B inflam inh -99, DT40 TDP1 CPT 0.041µM, HepG2 viability 7.1µM, DT40 TDP1 no CPT 0.026µM, TGFb SMAD3 inh 0.14µM
Cc1ccc(OCCCn2c(-c3ccc(Cl)cc3)nc3ccccc3c2=O)cc1C	none (no result: ASM inhibitor, IL-1B inflam inh)
CC(=O)c1c(C)oc2ccc(N(C(=O)c3ccncc3)S(=O)(=O)c3ccc(F)cc3C)cc12	DT40 TDP1 CPT 10µM, DT40 TDP1 no CPT 7.3µM, TGFb SMAD3 inh inconclusive (no result: ASM inhibitor, IL-1B inflam inh)
